# According to PubChem BioAssay:
# Active and inactive are the calls of the source.
# Legend:
# [1] = molecular target: Albumin (Bos taurus) (UniProt P02769); experiment: bovine serum albumin binders on microarray, profiling panel, artefact control for SMM control protein annotation, biochemical, small-molecule microarray, Alexa647 label, 635/667 nm fluorescence (AID 1118); conditions: BSA-A647 binding, fluorescence 635 nm, higher = more signal;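 further: score merges 667 nm emission intensity and signal-to-noise per printed compound spot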
# [2] = small-molecule microarray binders of probe aXIP, primary screen, biochemical, NeuroSMM set, 635/667 nm fluorescence (AID 1119); conditions: higher = more signal, called active from +8 up or from −8 down;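 further: probe is the protein aXip251-270 applied at 1 µg/mL to compound-printed slides; binding of probe to printed compounds measured as 667 nm fluorescence plus signal to noise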
# [3] = small-molecule binders of probe aNOTCH3, primary screen, biochemical, small-molecule microarray, 635/667 nm fluorescence (AID 1120); conditions: higher = more signal;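 further: probe is a biotin-tagged antibody raised against NOTCH3 rather than NOTCH3 protein; score merges spot fluorescence near 667 nm with spot signal to noise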
# [4] = small-molecule binders of probe aNOTCH2, primary screen, biochemical, small-molecule microarray, 635/667 nm fluorescence (AID 1121); conditions: higher = more signal;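 further: score merges feature fluorescence read at 667 nm with its signal to noise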
# [5] = molecular target: Carbonic anhydrase 2 (Homo sapiens) (UniProt P00918); experiment: CAII small-molecule binders, profiling panel, biochemical, small-molecule microarray, Alexa647-labelled CAII (AID 1122); conditions: CAII-A647 binding fluorescence, higher = more signal
# [6] = COS7 lysate on small-molecule microarray, probe aHis, 635 nm (AID 1123); conditions: COS7 cell lysate, fluorescence, higher = more signal;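 further: z-score combines 667nm fluorescence intensity with signal-to-noise per printed compound spot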
# [7] = compound binding in COS7 lysate, probe aLAP1, primary screen, cell lysate, small-molecule microarray (AID 1124); conditions: probe aLAP1, fluorescence, higher = more signal;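 further: lysate comes from COS7 cells expressing LAP1 and is applied at 0.3 µg/mL; score merges spot fluorescence near 667 nm with signal-to-noise over triplicate slides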
# [8] = tested on: Sam68 (KHDRBS1); experiment: Sam68 small-molecule binders, primary screen, biochemical, small-molecule microarray, 635 nm fluorescence (AID 1125); conditions: small-molecule microarray binding, higher = more signal;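 further: score merges 667 nm channel intensity with signal to noise over triplicate slides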
# [9] = tested on: Chordin-like protein 2 (CHRDL2); experiment: CHRDL2 small-molecule binders, primary screen, biochemical, small-molecule microarray, 635 nm fluorescence (AID 1126); conditions: small-molecule microarray binding, fluorescence 635 nm; higher = more signal;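 further: printed compound slides probed with Chrdl2 protein at 4 µg/mL for 1 h at 4 C; score merges 667 nm emission intensity with signal to noise over three replicate slides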
# [10] = molecular target: Concanavalin-A (Canavalia ensiformis) (UniProt P02866); experiment: ConA small-molecule binders, primary screen, artefact control for SMM control protein annotation, biochemical, small-molecule microarray, Alexa647 label, 635 nm (AID 1127); conditions: ConA-A647 binding fluorescence, higher = more signal;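 further: z combines 667 nm emission intensity with signal-to-noise across three replicate slides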
# [11] = anti-His antibody binders, primary screen, artefact control for SMM control protein annotation, biochemical, small-molecule microarray, 635 nm fluorescence (AID 1128); conditions: anti-His Alexa647 antibody binding, higher = more signal;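 further: score merges feature fluorescence with signal-to-noise for each printed compound spot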
# [12] = tested on: Human papillomavirus type 1a E7 protein (residues 1-88); experiment: HPV1a E7 small-molecule binders, primary screen, biochemical, small-molecule microarray, residues 1-88, 635 nm (AID 1129); conditions: small-molecule microarray binding, fluorescence 635 nm; higher = more signal
# [13] = molecular target: Focal adhesion kinase 1 (Homo sapiens) (UniProt Q05397); experiment: small-molecule microarray binders of FAK, primary screen, biochemical, 635/667 nm fluorescence, BSA, DTT (AID 1130); conditions: PTK2 binding, 635 nm fluorescence, higher = more signal;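 further: composite of spot emission at 667 nm and signal to noise over triplicate slides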
# [14] = tested on: Fibrinogen (Alexa647-labelled); experiment: fibrinogen binders on compound microarrays, profiling panel, artefact control for SMM control-protein annotation, biochemical, small-molecule microarray, 635/667 nm fluorescence (AID 1131); conditions: fibrinogen-A647 binding fluorescence, higher = more signal;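 further: z-score merges 667 nm fluorescence with per-spot signal-to-noise over triplicate slides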
# [15] = molecular target: Follistatin (Homo sapiens) (UniProt P19883); experiment: follistatin binders on small-molecule microarrays, primary screen, biochemical, small-molecule microarray, 635/667 nm fluorescence (AID 1132); conditions: FST binding, 635 nm fluorescence, higher = more signal
# [16] = molecular target: Fibroblast growth factor 2 (Homo sapiens) (UniProt P09038); experiment: FGF2 binders on small-molecule microarrays, primary screen, biochemical, small-molecule microarray, 635/667 nm fluorescence (AID 1133); conditions: small-molecule microarray binding, FGF2, fluorescence 635/667; higher = more signal
# [17] = mitochondrial membrane potential change in A549 cells, profiling panel, cell-based, JC-1 fluorescence, basal, 24 h, 100 nL (AID 1138); conditions: higher = more signal;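 further: A549 lung adenocarcinoma cells under basal conditions with no added stimulus; test concentration not given here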
# [18] = tested on: Lefty1; experiment: Lefty1 binders on small-molecule microarrays, primary screen, biochemical, small-molecule microarray, 635/667 nm fluorescence (AID 1139); conditions: small-molecule microarray binding, fluorescence 635/667; higher = more signal
# [19] = tested on: wheat germ agglutinin (Triticum aestivum), Alexa647-labelled; experiment: wheat germ agglutinin binders on compound microarrays, profiling panel, artefact control for SMM control-protein annotation, biochemical, small-molecule microarray, 635/667 nm fluorescence (AID 1140); conditions: WGA-A647 binding, 635 nm fluorescence, higher = more signal;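 further: score merges 667 nm feature emission with signal to noise over triplicate slides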
# [20] = molecular target: Luciferin 4-monooxygenase (Photinus pyralis) (UniProt P08659); experiment: firefly luciferase enzyme inhibitors, primary screen, biochemical, luminescence, purified enzyme, 2006 set (AID 1141); conditions: SteadyGlo luminescence, 30 min, higher = more signal, called active from +8 up or from −8 down;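 further: cell-free assay with purified firefly luciferase at 100 ng per well in PBS; test concentration not given here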
# Sequence of Luciferin 4-monooxygenase (Photinus pyralis) (P08659 whole entry, looked up): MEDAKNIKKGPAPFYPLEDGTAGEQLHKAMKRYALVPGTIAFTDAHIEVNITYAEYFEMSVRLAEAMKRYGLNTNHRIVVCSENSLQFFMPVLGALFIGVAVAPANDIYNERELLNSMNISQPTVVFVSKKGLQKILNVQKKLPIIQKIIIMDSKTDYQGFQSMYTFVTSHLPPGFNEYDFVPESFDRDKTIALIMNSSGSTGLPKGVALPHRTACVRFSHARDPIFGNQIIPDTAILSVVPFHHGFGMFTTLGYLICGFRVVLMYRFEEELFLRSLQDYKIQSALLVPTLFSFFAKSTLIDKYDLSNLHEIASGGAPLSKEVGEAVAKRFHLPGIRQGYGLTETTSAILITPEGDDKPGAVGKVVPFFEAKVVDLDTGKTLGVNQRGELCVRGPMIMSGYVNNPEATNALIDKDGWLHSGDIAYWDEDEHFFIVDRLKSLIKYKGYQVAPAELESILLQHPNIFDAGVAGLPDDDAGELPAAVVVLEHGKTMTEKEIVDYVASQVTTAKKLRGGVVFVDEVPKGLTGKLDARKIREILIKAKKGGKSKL
# Sequence of Fibroblast growth factor 2 (Homo sapiens) (P09038 whole entry, looked up): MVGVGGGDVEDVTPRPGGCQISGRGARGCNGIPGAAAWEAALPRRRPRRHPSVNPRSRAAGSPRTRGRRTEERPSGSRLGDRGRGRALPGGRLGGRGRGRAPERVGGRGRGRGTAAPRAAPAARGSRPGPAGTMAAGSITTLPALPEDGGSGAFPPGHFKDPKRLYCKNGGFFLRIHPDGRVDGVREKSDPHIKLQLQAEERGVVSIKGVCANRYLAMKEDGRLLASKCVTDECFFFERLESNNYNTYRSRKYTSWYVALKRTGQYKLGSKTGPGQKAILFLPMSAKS
# Sequence of Focal adhesion kinase 1 (Homo sapiens) (Q05397 whole entry, looked up): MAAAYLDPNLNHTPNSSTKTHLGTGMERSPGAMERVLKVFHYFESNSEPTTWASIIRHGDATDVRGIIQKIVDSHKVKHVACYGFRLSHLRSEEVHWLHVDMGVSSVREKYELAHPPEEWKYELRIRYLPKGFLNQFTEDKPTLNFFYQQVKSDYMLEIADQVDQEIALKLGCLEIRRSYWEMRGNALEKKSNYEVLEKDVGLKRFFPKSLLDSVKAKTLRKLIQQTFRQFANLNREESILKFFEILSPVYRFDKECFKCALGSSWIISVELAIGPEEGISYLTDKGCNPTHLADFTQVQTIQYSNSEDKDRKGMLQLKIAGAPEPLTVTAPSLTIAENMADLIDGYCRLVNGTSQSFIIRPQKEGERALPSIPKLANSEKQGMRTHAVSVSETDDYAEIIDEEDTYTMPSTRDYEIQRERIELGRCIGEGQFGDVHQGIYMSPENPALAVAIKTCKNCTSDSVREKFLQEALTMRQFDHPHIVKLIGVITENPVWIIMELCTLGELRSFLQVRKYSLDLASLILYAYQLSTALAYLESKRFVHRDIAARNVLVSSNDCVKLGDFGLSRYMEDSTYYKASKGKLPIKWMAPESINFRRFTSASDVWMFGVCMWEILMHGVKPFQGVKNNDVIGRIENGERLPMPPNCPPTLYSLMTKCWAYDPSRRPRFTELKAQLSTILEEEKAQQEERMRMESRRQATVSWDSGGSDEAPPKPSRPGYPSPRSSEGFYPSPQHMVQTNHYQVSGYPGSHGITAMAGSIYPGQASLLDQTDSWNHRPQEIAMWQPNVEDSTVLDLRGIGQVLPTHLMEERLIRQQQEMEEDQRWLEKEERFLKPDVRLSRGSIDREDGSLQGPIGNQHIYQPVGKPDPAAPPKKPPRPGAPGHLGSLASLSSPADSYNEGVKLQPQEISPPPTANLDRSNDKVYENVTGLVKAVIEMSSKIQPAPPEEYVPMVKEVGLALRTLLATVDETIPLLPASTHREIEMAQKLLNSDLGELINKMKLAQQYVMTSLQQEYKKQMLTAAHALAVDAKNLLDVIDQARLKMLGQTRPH
# Sequence of Concanavalin-A (Canavalia ensiformis) (P02866 whole entry, looked up): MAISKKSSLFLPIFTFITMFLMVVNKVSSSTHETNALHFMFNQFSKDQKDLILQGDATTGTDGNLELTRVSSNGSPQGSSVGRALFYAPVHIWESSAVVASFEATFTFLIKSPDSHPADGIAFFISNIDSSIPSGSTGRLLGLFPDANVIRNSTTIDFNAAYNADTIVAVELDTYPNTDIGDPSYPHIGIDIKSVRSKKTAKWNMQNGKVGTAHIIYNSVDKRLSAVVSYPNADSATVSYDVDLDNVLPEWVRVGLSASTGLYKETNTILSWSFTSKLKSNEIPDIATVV
# Sequence of Albumin (Bos taurus) (P02769 whole entry, looked up): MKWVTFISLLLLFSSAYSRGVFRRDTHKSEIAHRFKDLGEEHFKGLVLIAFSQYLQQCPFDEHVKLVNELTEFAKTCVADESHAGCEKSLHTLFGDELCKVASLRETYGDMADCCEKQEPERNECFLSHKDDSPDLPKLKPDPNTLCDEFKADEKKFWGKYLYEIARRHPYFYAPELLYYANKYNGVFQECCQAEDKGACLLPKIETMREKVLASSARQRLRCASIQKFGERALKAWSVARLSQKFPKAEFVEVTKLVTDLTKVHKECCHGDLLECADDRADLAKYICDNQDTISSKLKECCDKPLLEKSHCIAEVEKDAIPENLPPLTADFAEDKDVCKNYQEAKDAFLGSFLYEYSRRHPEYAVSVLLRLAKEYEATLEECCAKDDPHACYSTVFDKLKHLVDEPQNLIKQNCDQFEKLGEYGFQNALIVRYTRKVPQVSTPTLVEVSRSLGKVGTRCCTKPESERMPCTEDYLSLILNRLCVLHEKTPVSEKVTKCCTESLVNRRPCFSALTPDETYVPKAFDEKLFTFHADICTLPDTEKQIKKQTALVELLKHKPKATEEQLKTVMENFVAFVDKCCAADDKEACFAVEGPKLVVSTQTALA
# Sequence of Follistatin (Homo sapiens) (P19883 whole entry, looked up): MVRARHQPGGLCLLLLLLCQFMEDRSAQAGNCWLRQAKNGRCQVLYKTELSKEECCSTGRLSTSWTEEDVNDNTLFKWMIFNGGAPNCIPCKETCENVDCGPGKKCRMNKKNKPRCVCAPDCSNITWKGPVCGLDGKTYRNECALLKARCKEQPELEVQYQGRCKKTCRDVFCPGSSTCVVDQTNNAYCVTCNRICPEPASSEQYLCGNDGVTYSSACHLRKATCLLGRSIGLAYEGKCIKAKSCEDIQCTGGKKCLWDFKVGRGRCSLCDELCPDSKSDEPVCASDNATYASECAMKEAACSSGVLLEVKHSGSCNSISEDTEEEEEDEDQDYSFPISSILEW
SMILES,composite z-score [1],composite Z-score [2],composite z-score [3],composite z-score [4],composite z-score [5],composite z-score [6],composite z-score [7],composite z-score [8],composite z-score [9],composite z-score [10],composite z-score [11],composite z-score [12],composite z-score [13],composite z-score [14],composite z-score [15],composite z-score [16],z-score [17],composite z-score [18],composite z-score [19],z-score [20]
CCCC[C@@H]1C[C@H]1[C@@H](NC(=O)c1ccc(-c2ccccc2)cc1)c1ccc(-c2ccccc2)cc1,-0.0732,-0.254 (inactive),-0.0072,-0.0795,0.0853,0.468,-0.113,0.287,1.42,-0.142,0.0916,0.481,0.504,0.348,1.37,0.271,0.738,0.971,0.249,0.779 (inactive)
CCCN1C(=O)[C@@]2(CCC(=O)OC(C)(C)C)N=C(c3ccc(OCCCO)cc3)O[C@H]2c2ccccc21,0.556,0.548 (inactive),0.0225,-0.0633,0.376,1.69,0.0436,1.31,0.345,0.958,2.6,0.999,0.677,0.274,1.4,1.53,1.13,0.691,0.133,-2.45 (inactive)
CCCCC(O)C1C=CC2C(=O)N(C3CCCCC3)C(=O)C2N1Nc1ccc(OC)cc1 (stereo not given),0.739,0.258 (inactive),0.11,-0.0894,0.511,1.53,0.56,1.19,-0.135,0.8,0.17,1.2,0.601,0.733,1.19,-0.0692,0.191,0.496,1.14,1.06 (inactive)
C=CCNC(=O)[C@@H]1[C@H]2C(=O)O[C@H](c3ccccc3)[C@H](c3ccccc3)N2[C@H](c2ccccc2OCCO)[C@@]12C(=O)Nc1ccc(C#CC3=CCCCC3)cc12,0.482,-0.224 (inactive),0.0105,-0.0907,0.271,2.18,0.536,1.3,0.436,0.99,1.57,1.22,0.683,0.9,1.21,1.02,-1.55,1.12,0.971,-1.48 (inactive)
C=CCN1C(=O)[C@]2(O[C@H](CCO)[C@@H]([Si](C)(C)c3ccc(OC)cc3)[C@@H]2C)c2cc(NC(=O)[C@H](C)O)ccc21,0.851,1.31 (inactive),0.0203,-0.0666,0.56,1.39,0.371,1.31,0.174,1.01,1.58,1.22,0.937,0.762,0.222,0.313,0.388,0.673,0.394,-0.181 (inactive)
[N-]=[N+]=NCc1ccccc1C[C@]1(C(=O)O)N=C(c2ccc(OCCCO)cc2)O[C@H]1c1ccccc1CN=[N+]=[N-],0.938,-0.313 (inactive),-0.027,-0.011,0.696,2.7,0.513,1.34,-0.69,1.17,1.25,1.03,0.378,1.02,0.879,0.157,0.0653,-0.8,1.08,-1.49 (inactive)
COc1ccc(CCNC(=O)[C@@]2(Sc3ccc(C)cc3)CC(=O)N(Cc3ccccc3Cl)[C@@H]2c2ccc(CO)cc2I)cc1,0.331,-0.0194 (inactive),-0.177,-0.0814,0.76,1.71,1.18,0.361,0.0024,-0.233,2.25,0.349,-0.0568,0.35,1.03,0.664,2.03,-0.954,0.593,0.674 (inactive)
O=C1OCCC/C=C\[C@H]2OC34C=CCN(Cn5nnc6ccccc65)C(=O)[C@H]3N(CCCCCO)C(=O)[C@@H]4C12 (stereo not given in full),0.743,-0.263 (inactive),-0.267,-0.14,0.881,0.0505,-0.477,-0.445,-0.977,-0.702,0.123,-0.654,-0.43,-1.02,-0.31,-1.16,0.248,-0.204,-1.03,0.786 (inactive)
COCCCNC(=O)[C@@]1(c2ccc([N+](=O)[O-])cc2)CC(=O)N(CC23CC4CC(CC(C4)C2)C3)[C@@H]1c1ccc(CO)cc1,0.197,0.324 (inactive),0.204,-0.117,0.43,0.726,0.375,1.28,0.556,1.08,0.344,1.18,0.745,0.799,1.27,1.62,0.846,0.983,0.203,0.183 (inactive)
O=C1O[C@H](c2ccccc2)[C@H](c2ccccc2)N2[C@H]1[C@@H](C(=O)NC[C@H](O)c1ccccc1)[C@]1(C(=O)Nc3ccc(C#CCCO)cc31)[C@H]2c1ccc(O)cc1,-0.746,1.33 (inactive),-0.0259,-0.14,-0.702,0.155,1.11,-0.317,-0.316,-0.743,-1.3,-1.08,-0.598,-1.07,-1.26,-0.702,-1.17,-0.929,-1.09,0.145 (inactive)
O=C(NCc1ccccc1)[C@]1(CCS(=O)(=O)c2ccccc2)N=C(c2ccc(OCCCO)cc2)O[C@@H]1c1ccccc1,0.714,0.235 (inactive),0.296,-0.048,0.555,0.751,0.379,1.31,0.205,1.08,1,1.18,0.471,0.939,0.919,-0.0072,-0.864,0.469,0.785,0.781 (inactive)
